This is part of a sample that, as a whole, favours compounds with a hit. Of some 79,000 tested, about 15% had one in any assay. Values without a mark were called inactive. Calls of active or inactive are those of the source. Rule as the data show it: active = growth inhibition above about 70%; inactive = the rest.

The source of these data is PubChem BioAssay (NCI).

Test [1] can be described thus: NCI Yeast Anticancer Drug Screen. Data for the rad50 strain (AID 155).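 Also: 0% = growth of vehicle-only cultures of the same strain.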 As to conditions: S. cerevisiae rad50 strain growth inhibition; at 50.0 µM; hits give high values. In a few lines: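 A DNA repair-deficient yeast mutant serves as the test organism; compound-induced growth inhibition is calculated against vehicle-treated cells.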
Test [2] can be described thus: NCI Yeast Anticancer Drug Screen. Data for the mec2-1 strain (AID 157). Particulars: S. cerevisiae mec2-1 strain, at 50.0 µM, hits give high values. In outline:
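mec2-1 yeast strain, carrying an alteration in DNA damage repair or cell cycle control, was exposed to compounds; growth inhibition was measured relative to vehicle-treated controls.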

Test [3] can be described thus: NCI Yeast Anticancer Drug Screen. Data for the sgs1 mgt1 strain (AID 161).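 Also: 0% = growth of cultures given vehicle only.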 Particulars: S. cerevisiae sgs1 mgt1 strain, at 50.0 µM, hits give high values. In a few lines: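 Growth of a repair-deficient yeast mutant was monitored after compound treatment and expressed as inhibition relative to vehicle-treated cultures.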
The nature of test [4]: NCI Yeast Anticancer Drug Screen. Data for the cln2 rad14 strain (AID 165).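 Also: 0% = growth equal to vehicle treated cultures.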 Particulars: S. cerevisiae cln2 rad14 strain, at 50.0 µM, hits give high values. In outline: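 Yeast carrying cln2 and rad14 alterations (cell cycle control and DNA damage repair) were exposed to compounds. Growth inhibition was measured against vehicle-treated controls.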
Test [5] can be described thus: NCI Yeast Anticancer Drug Screen. Data for the bub3 strain (AID 167). As to conditions: S. cerevisiae bub3 mutant strain, at 50.0 µM, hits give high values. In a few lines: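 Inhibition values come from growth of compound-treated mutant yeast normalised to vehicle-treated controls.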
A short description of test [6]: NCI Yeast Anticancer Drug Screen. Data for the mlh1 rad18 strain (AID 175). Particulars: S. cerevisiae mlh1 rad18 strain growth inhibition; at 50.0 µM; hits give high values. In outline:
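Growth inhibition of the yeast strain was measured after compound exposure and expressed relative to vehicle-treated controls. The strain carries defined defects in DNA damage repair.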

Take `CC(N)CCCO` (stereo unspecified): the growth inhibition is -5.15% in test [1]; -5.5% in test [2]; 0.75% in test [3]; 10.3% in test [4]; -2.05% in test [5]; -2.05% in test [6].
Take `C=CCOC(=O)Nc1ccc(C)c(NC(=O)OCC=C)c1`: the growth inhibition was -28.3% in test [1]; -45% in test [2]; -9.1% in test [3]; -25.5% in test [4]; -12.6% in test [5]; -33.1% in test [6].
Regarding `CNC(=S)N(C)/N=C/c1ccccc1`, the growth inhibition in test [1] was 10.3%; in test [2] it was 2.4%; in test [3], -3.75%; in test [4], -28.9%; in test [5], -7.15%; in test [6] it was 3%.
Turning to `CCOC(=O)C1C(C)=CC(=O)CC1CC` (stereo unspecified), the growth inhibition was 24.3% in test [1]; -10.7% in test [2]; 14.8% in test [3]; -1.05% in test [4]; -3.85% in test [5]; 22.5% in test [6].
Turning to `CSC(=N)N1N=C2c3ccccc3CC[C@@H]2[C@@H]1c1ccccc1`, the growth inhibition is -0.1% in test [1]; -7.3% in test [2]; -18.9% in test [3]; 38% in test [4]; -10.8% in test [5]; -18.4% in test [6].
Take `COc1ccc(OCc2nc3cc(C(F)(F)F)ccc3nc2-c2ccccc2)cc1`: the growth inhibition was -2.65% in test [1]; 3.45% in test [2]; 11.2% in test [3]; 5.2% in test [4]; 25.9% in test [5]; -70.4% in test [6].
As for `c1ccc(SC(Sc2ccccc2)=C2CCC2)cc1`, the growth inhibition was 9.7% in test [1]; -8.1% in test [2]; 10.4% in test [3]; 14.8% in test [4]; 18% in test [5]; -6.35% in test [6].
As for `Oc1ccc(Cl)cc1CC(=S)N1CCOCC1`, the growth inhibition was 11.1% in test [1]; 1.3% in test [2]; 0.45% in test [3]; -10.4% in test [4]; 3.4% in test [5]; -3.9% in test [6].
For `CC(C)OC(=O)CC1CCCCC1`, the growth inhibition in test [1] was -4%; in test [2], -4.4%; in test [3], -14.1%; in test [4], 2.95%; in test [5] it was 3.9%; in test [6], 3.15%.
For `NC(=O)CC(N)C(=O)OCc1ccc([N+](=O)[O-])cc1` (stereo unspecified), the growth inhibition was -12.7% in test [1]; 0% in test [2]; -3.45% in test [3]; -11.2% in test [4]; -5.95% in test [5]; -11.3% in test [6].
As for `COc1ccc(N2C(=O)C3c4[nH]c5ccccc5c4C4CCC(C(C)(C)C)CC4C3C2=O)cc1OC` (stereo unspecified), the growth inhibition was 46.8% in test [1]; 18.4% in test [2]; 14.8% in test [3]; -3.4% in test [4]; 44.2% in test [5]; 38.1% in test [6].
For `ON=C(c1ccccc1)c1ccccc1`, the growth inhibition is -0.15% in test [1]; -3.8% in test [2]; -2.05% in test [3]; -7.2% in test [4]; -1.95% in test [5]; -2.95% in test [6].
Consider `N#Cc1c2nc3ccccc3nc2n2ccc3ccccc3c12`, for which the growth inhibition was -50% in test [1]; -61% in test [2]; -83.3% in test [3]; -13.1% in test [4]; -42.5% in test [5]; -71.7% in test [6].
On to `O=C(O)C12CCCC(CCC1)C2`, for which the growth inhibition was -2.2% in test [1]; 1.05% in test [2]; -3.8% in test [3]; -4.35% in test [4]; -0.2% in test [5]; -0.55% in test [6].
For `Cc1ccc(/C=C/C(=O)/C=C/c2ccc(C)cc2)cc1`, the growth inhibition in test [1] was 9.05%; in test [2], 9.25%; in test [3], 15.6%; in test [4], -2.6%; in test [5], 23.6%; in test [6] it was 18.7%.
Regarding `CC/C(=N\O)c1ccc2cc(Cl)c3ccccc3c2c1`, the growth inhibition in test [1] is 21.7%; in test [2], 25.4%; in test [3], 44.5%; in test [4], 8.75%; in test [5], 54.2%; in test [6], 31.9%.
For `CC[CH2][Sn]([CH2]CC)([O]C(=O)c1cccnc1SC)[O][Sn]([CH2]CC)([CH2]CC)[O]C(=O)c1cccnc1SC`, the growth inhibition is 88.5% (active) in test [1]; 90% (active) in test [2]; 90.8% (active) in test [3]; 88.9% (active) in test [4]; 89.1% (active) in test [5]; 82.1% (active) in test [6].
In the case of `CCCCCCCCNC=O`, the growth inhibition was 26.1% in test [1]; 11.1% in test [2]; 9.45% in test [3]; 1.1% in test [4]; 13.1% in test [5]; 20.8% in test [6].
As to `C[C@H]1C(=O)OCN1S(=O)(=O)C(C)(C)C`, the growth inhibition in test [1] was -0.05%; in test [2], 25%; in test [3], 16.1%; in test [4], -1.8%; in test [5], 16.1%; in test [6], -2.95%.
Turning to `CCCCCSc1nc2c([nH]1)c(=O)n(C)c(=S)n2C`, the growth inhibition in test [1] is 14.5%; in test [2], -6.35%; in test [3], 1.95%; in test [4], -8.8%; in test [5], 0.6%; in test [6], -15.6%.
As to `COC(=O)C(CC(=O)Nc1ccc(C)cc1)C(=O)C(=O)Nc1c(C(C)C)cccc1C(C)C` (stereo unspecified), the growth inhibition is -43.4% in test [1]; -17.8% in test [2]; -7.5% in test [3]; 6.1% in test [4]; -9.9% in test [5]; -25.2% in test [6].
